# Bioassay records deposited in PubChem BioAssay by National Center for Advancing Translational Sciences (NCATS).
# AmpC nodet inh: blocks E. coli AmpC beta-lactamase in absence of detergent; AmpC nitrocefin hydrolysis, absorbance 480 nm, no detergent; actives 1.8% (n = 71,000); Potency, µM (titrated, usually from 28.7 µM), for inactives: top-dose activity change, negative = inhibition; P00811; further: % of control where 0% means no effect
# Target sequence (P00811 whole entry, looked up): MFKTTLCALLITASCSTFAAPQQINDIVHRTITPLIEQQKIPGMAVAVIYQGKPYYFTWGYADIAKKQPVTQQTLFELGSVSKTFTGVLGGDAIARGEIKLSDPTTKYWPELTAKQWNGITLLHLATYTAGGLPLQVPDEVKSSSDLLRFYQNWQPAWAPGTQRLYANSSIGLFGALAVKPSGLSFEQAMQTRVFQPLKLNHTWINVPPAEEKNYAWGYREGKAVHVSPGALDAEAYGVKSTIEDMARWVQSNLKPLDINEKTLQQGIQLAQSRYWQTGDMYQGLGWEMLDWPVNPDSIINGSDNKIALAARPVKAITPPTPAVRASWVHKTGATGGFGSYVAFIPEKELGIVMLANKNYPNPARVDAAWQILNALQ
#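 AmpC in 20 mM phosphate buffer pH 7.0 was preincubated 15 min at room temperature with compounds. Nitrocefin (800 uM stock) was then added and hydrolysis followed at 480 nm every 20 s for 4 min.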
# Prx2 Sm inh: blocks S. mansoni peroxiredoxin 2 enzymatic activity; Potency, µM; S. mansoni Prx2 activity coupled to TGR/GSH (TGR is thioredoxin glutathione reductase), NADPH fluorescence loss, qHTS; AID 448; actives 0.07% (n = 65,000)
#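 Prx2 activity was followed as the loss of NADPH fluorescence (ex 365/em 450 nm), read every 30 sec for 8 min after H2O2 start. The enzyme mix (50 nM Prx2, 25 nM TGR, GSH, NADPH; pH 7.4 phosphate buffer) was incubated with compound for 15 min at room temperature first.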
# LT uptake inh: inhibitors of anthrax lethal toxin internalization. Cells, anthrax lethal toxin internalization, FRET ratio (460/530). Potency, µM (highest dose often 40 µM), inactives show at the highest dose activity change, negative = inhibition, most hits filed as inhibitors. actives 0.67% (n = 70,000). AID 912; further: on the % scale 0 is the no-effect control and ±100 the full control effect; nearly all actives have a fitted effect of over 50% in size
# AmpC det inh: AmpC beta-lactamase inhibition, detergent assay; Potency, µM (top dose mostly 28.7 µM), without a hit: at the highest dose activity change, negative = inhibition; purified AmpC, nitrocefin hydrolysis with detergent; AID 584; P00811; actives 0.09% (n = 71,000); active means well fitted curve in the direction sought with a large enough effect; inconclusive means small, poorly fitted or top-dose-only effect; further: on the % scale 0 is the no-effect control and ±100 the full control effect
#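 E. coli AmpC (5.3 nM) in 20 mM phosphate pH 7.0 with 0.01% Triton X-100, preincubated 15 min RT with compound; nitrocefin (2 uL of 800 uM stock) hydrolysis followed by 480 nm absorbance every 20 s over 4 min.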
# Active calls of the source: *; ? = inconclusive; . = no result given; [ ] = another dose, or the depositor's remark. Shown are actives, neighbours in structure and some others; about 2.4% of the full set was active somewhere. Unless noted, the call rests on the fitted dose curve. Potency means the concentration at half of the fitted maximal effect.
SMILES,AmpC nodet inh,Prx2 Sm inh,LT uptake inh,AmpC det inh
NC1=NCCCC1,17.6%,>57,-11.8%,-2.7%
CCn1ncc(C2=NOC(C(=O)Nc3c(C)n(C)n(-c4ccccc4)c3=O)C2)c1C (stereo not drawn),3.98µM*[single pt active],>57,-2.7%,8.5%
Nc1nc(SCc2ccccc2)ns1,-16.6%,>57,?,-3.7%
Cc1nc2ccc(S(=O)(=O)NC(C(=O)NCc3ccco3)C(C)C)cc2s1 (stereo not drawn),3.98µM*[single pt active],>57,-9.0%,14.4%
O=C(NCc1ccc2c(c1)OCO2)c1ccc(CS(=O)(=O)c2ccc(Br)cc2)o1,3.98µM*[single pt active],>57,?,15.9%
CC(=O)Nc1cccc(NC(=O)CSc2ncc(-c3ccc(Cl)cc3)n2Cc2ccco2)c1,64.4%,>57,12.6µM*,-5.1%
C[C@H]1/C=C\CC(=O)OC[C@H](C)C(=O)N2CCC[C@@H]2C(=O)OC1,.,.,-8.7%[8 µM],.
CCOC(=O)N1CCC(NC(=O)CCc2c(C)nc3c(c(C)nn3-c3ccccc3)c2C)CC1,3.98µM*[single pt active],>57,-10.0%,11.9%
O=C(O)COc1ccc(C(=O)Cc2ccc3c(c2)OCCCO3)c(O)c1,-11.2%,>57,-6.9%,-0.5%
COc1ccc(S(=O)(=O)Cc2ccc(C(=O)N3CCN(c4ccc(Cl)cc4)CC3)o2)cc1,84.2%,>57,12.6µM*,5.4%
CCOc1ccc(C2CC(c3ccc(F)cc3)n3ncnc3N2)cc1 (stereo not drawn),3.98µM*[single pt active],>57,-13.3%,12.3%
CC(=O)N1CCC2(CC1)CCN(c1cccc(-c3ccccc3)c1)CC2,159.2%,>57,-4.9%,-3.5%
COc1ccc(C2CC(=O)N3CN(c4ccccc4F)CSC3=C2C#N)cc1OC (stereo not drawn),0.6%,>57,9.7%,13.3%
CO[C@H]1COC(=O)[C@H](C)COC(=O)[C@H](C)NC(=O)C/C=C\[C@H]1C,.,.,-3.9%[8 µM],.
Cc1cc(C(=O)N[C@H](c2ccccc2)[C@@]2(C)C[C@@H]2[C@@H](C)C(=O)Nc2ccc3ccccc3c2)n(C)n1,69.0%,>57,10µM*,-3.3%
Cc1cnc(CNc2nc(-c3c(C)noc3C)nc3ccccc23)cn1,32.7%,>57,12.9%,10.1%
CCCc1cc(C(=O)Nc2cccnc2)no1,3.98µM*[single pt active],>57,-12.9%,11.4%
C[C@@]12CC[C@H]3[C@@H](CCC4=CC(=O)CC[C@]43C)[C@H]1CCC2=O,16.9%,>57,-6.8%,-3.2%
COCCNC(=O)c1ccc(CS(=O)(=O)c2c(Cl)cccc2Cl)o1,20.2%,>57,1.0%,7.2%
COc1ccc(OC)c(C2=NOC(C(=O)Nc3cc(C)nn3-c3ccccc3)C2)c1 (stereo not drawn),3.98µM*[single pt active],>57,-11.7%,11.2%
Oc1c(Cl)cc(C(c2cc(Cl)c(O)c(Cl)c2)C(c2cc(Cl)c(O)c(Cl)c2)c2cc(Cl)c(O)c(Cl)c2)cc1Cl,-26.5%[5.75 µM],>57,-8.5%[8 µM],-3.1%[5.75 µM]
OCCN1CCN(c2ncnc3ccc(Br)cc23)CC1,3.98µM*[single pt active],>57,-4.1%,12.7%
COc1ccc(-c2nc(NC(=O)c3cc(C(C)(C)C)nn3C)sc2C)cc1,21.1%,>57,5.01µM*,7.0%
COc1cccc(Cn2c(=O)c(-c3cccs3)nc3cnc(N4CCN(C)CC4)nc32)c1,131.1%,>57,?,-1.3%
CC(C)(C)N1C(=O)[C@H]2[C@H]3[C@H](O)[C@H](O)C/C(=N/NC(=O)OCc4ccccc4)[C@H]3CC[C@@H]2C1=O,.,.,-1.4%[8 µM],.
SMILES,AmpC nodet inh,Prx2 Sm inh,LT uptake inh,AmpC det inh
O=C(CSc1nnnn1-c1ccccc1)Nc1nsc(-c2ccc(Cl)cc2)n1,10µM*[single pt active],>57,-13.6%,0.0%
COc1ccc(C2CC(=O)N3CN(c4ccc(C)c(Cl)c4)CSC3=C2C#N)cc1 (stereo not drawn),2.51µM*[single pt active],.,-16.3%,7.5%
O=C(COC(=O)c1ccc(Br)o1)Nc1nc2ccccc2s1,5.01µM*,.,0.4%,1.0%
CC1=NN(c2ccc(S(=O)(=O)O)cc2C)C(=[OH+])[C@H]1N=Nc1cc(S(=O)(=O)O)ccc1C(=O)O.O.[Cr],-0.3%[5.75 µM],>57,1.2%[8 µM],0.7%[5.75 µM]
CCOc1ccc(-n2c(Cc3cc(=O)[nH]c(=O)[nH]3)nnc2SC(C)C(=O)OC)cc1 (stereo not drawn),24.5%,>57,-7.8%,10.0%
COc1ccc(N2CSC3=C(C#N)C(c4cc(OC)ccc4OC)CC(=O)N3C2)c(OC)c1 (stereo not drawn),41.3%,>57,?,1.0%
COCCNC(=O)c1ccc(CS(=O)(=O)c2ccc(OC)cc2)o1,3.98µM*[single pt active],>57,-9.1%,11.1%
Cc1cc(NC(=O)c2noc3c2CCc2ccccc2-3)n(-c2ccccc2)n1,2.51µM*[single pt active],>57,-11.5%,11.9%
Cn1nc(OCC(N)=O)ccc1=O,4.6%,>57,-5.9%,-5.2%
CC(N)=NCCCC[C@H](N)C(=O)O,5.6%,>57,?,-1.8%
CNc1sc(C(=O)c2cccs2)c(N)c1-c1nc2ccccc2s1,12.6µM*[single pt active],>57,?,-2.0%
CCOC(=O)N1CCC(NC(=O)Cn2nc(-c3ccccc3)ccc2=O)CC1,111.8%,>57,?,-6.3%
O=C(Cc1ccc2c(c1)OCCO2)c1c(O)cc(O)cc1O,10µM*,>57,-0.6%,-3.7%
CCc1ccc(NC(=O)c2cc(CC(C)C)on2)cc1,3.98µM*[single pt active],>57,-29.1%,12.3%
Cc1cccc(C2CC(c3ccccc3)Nc3ncnn32)c1 (stereo not drawn),3.98µM*[single pt active],>57,-1.5%,15.2%
O=C(NCc1cccnc1)c1ccccc1Br,3.2%,>57,-1.7%,-0.9%
C=CCN1CCc2c(cc(O)c(O)c2Br)[C@H](c2ccccc2)C1,-4.8%,>57,9.8%,-0.9%
CCOC(=O)c1c(C)n(CCOC)c2ccc(O)cc12,-10.0%,>57,-0.7%,-2.0%
CS(=O)(=O)N1CCC2(CCN(c3ccccc3)CC2)CC1,17.3%,>57,8.0%,-2.1%
Cc1cc(NC(=O)Cc2cccs2)no1,12.6µM*,>57,-2.1%,-5.2%
CCn1c(SCC(=O)Nc2oc(-c3ccccc3)c(-c3ccccc3)c2C#N)nnc1-c1ccco1,?,>57,?,-3.3%
COc1ccc(CNC(=O)c2nnn(Cc3ccc(OC)cc3)c2N)cc1,2.51µM*[single pt active],>57,-8.3%,12.1%
O=c1c(-c2ccccc2)nc2cnc(N3CCNCC3)nc2n1C1CC1,45.4%,>57,?,-2.6%
O=c1c(-c2cccc(F)c2)nc2cncnc2n1C1CC1,2.6%,>57,?,-0.6%
CCc1c(C)nc2cc(-c3ccc(OC)c(OC)c3)nn2c1N1CCCC1,132.9%,>57,-19.9%,-3.8%
SMILES,AmpC nodet inh,Prx2 Sm inh,LT uptake inh,AmpC det inh
Cc1cc(-n2c(SCC(=O)NCc3cccs3)nc3n[nH]c(C)c3c2=N)ccc1Cl,41.9%,>57,10µM*,-2.9%
Cc1occc1C(=O)n1nnc2ccccc21,10µM*,>57,-20.6%,10µM*
Cc1ccc(-c2csc(NC(=O)c3ccno3)n2)cc1,7.94µM*,>57,12.9%,-2.6%
COc1ccc(S(=O)(=O)Cc2ccc(C(=O)NCc3ccccn3)o2)cc1,3.98µM*[single pt active],>57,?,11.0%
COC(=O)C/C=C\[C@@H](C)[C@@H](CO)NS(=O)(=O)c1ccc(C)cc1,.,.,-11.1%[8 µM],.
CN(C)c1ccc(C(=O)OCC(=O)c2cccs2)cc1,-1.5%,>57,-13.6%,10.5%
CC1CCCCN1c1nnc(N)s1 (stereo not drawn),-4.6%,>57,5.3%,16.7%
